# Results reported in PubChem BioAssay (EPA / NIEHS).
# Active and inactive are the calls of the source. Rule for the calls: active = hit-call score of the fitted dose curve at least 0.9, where 1 is the maximum; inactive = score below 0.9.
# Experiment: CCTE_Deisenroth_5AR_NBTE_acceptor: CCTE's 5alpha-reductase NanoBRET Target Engagement Assay - Autofluorescence Screen, Deisenroth Lab (AID 2284321);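 note: compound fluorescence in the acceptor channel under 460 nm excitation flags autofluorescence artifacts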
# Conditions: actives raise or lower the signal
# Experimental: CCTE_Deisenroth_5AR NBTE (5alpha-reductase NanoBRET Target Engagement Assay) is a cell-based, single-readout assay that uses HEK293T, a human kidney cell line, with measurements taken at 5 hours after chemical dosing in a 384 well plate. This assay includes a primary and secondary screen as well as an autofluorscence screen.CCTE_Deisenroth_5AR NBTE_acceptor is one of four assay components measured from the CCTE_Deisenroth_5AR NBTE assay. It is designed to make measurements of resonant fluorescence generated by bioluminescent energy transfer to a target fluorophore, as detected by fluorescence intensity emission signals using spectrometry technology.Data from the assay component CCTE_Deisenroth_5AR NBTE_acceptor was analyzed into 1 assay endpoint. This assay endpoint, CCTE_Deisenroth_5AR NBTE_acceptor, was analyzed with bidirectional fitting relative to DMSO as the negative control and baseline of activity. Using a type of inducible reporter, gain or loss-of-signal activity can be used to understand changes in the acceptor fluorescence as related to 5alpha-reductase catalytic function. Furthermore, this assay endpoint can be referred to as a secondary readout, because this assay has produced multiple assay endpoints where this one serves an artifact detection function.
# Chemicals from the blinded ToxCast library were diluted 1000-fold in DMSO to an assumed nominal concentration of 100 uM. Samples were scanned in three independent runs (n=3) on a multi-mode plate reader at a fixed excitation wavelength of 460 nm with emission filter set at […]. For reference, tracer was included at DMSO-solubilized concentrations of 100 uM (the top tested concentration for each test chemical) and 600 nM (the final working concentration of the tracer probe).
Compound,outcome,AC50
CC1=NN(c2cc(S(=O)(=O)O)ccc2Cl)C(=O)C1N=Nc1ccccc1 (stereo not given),inactive,–
COC(=O)c1c(C)cc(O)c(C)c1O,inactive,–
CCCc1ccc(OC)cc1,inactive,–
CCCCCCCC[N+](C)(CCCCCCCC)CCCCCCCC,–,8.7 µM (active)
CCN(CCC#N)c1ccc(N=Nc2c(Cl)cc([N+](=O)[O-])cc2Cl)cc1,inactive,–
CN(C)c1ccc(C(=N)c2ccc(N(C)C)cc2)cc1,inactive,–
Cc1ccc(C(C)c2ccc(C)c(C)c2)cc1C,inactive,–
C1CN(SSN2CCOCC2)CCO1,inactive,–
Oc1ccc(Cl)cc1Cc1cc(Cl)ccc1O,inactive,–
CCCCCCCC/C=C\CCCCCCCC(=O)O,inactive,–
